One may read the inhibition as the change of the read-out against control, counted positive when it falls.

Out of some 360,000 compounds screened, about 2,700 (0.75%) were called active. This is one part of a sample in which actives are shown more often than they occur. Values without a mark were called inactive. Rule as the data show it: active = inhibition above about 4.5%; inactive = the rest.

The text below walks through data of PubChem BioAssay AID651718 (The Scripps Research Institute Molecular Screening Center, 2012).

The assay relates to Methionine sulfoxide reductase A (Bos taurus). As to the kind of experiment: inhibition of methionine sulfoxide reductase A – biochemical, absorbance, bovine, HTS, primary screen (AID 651718).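 Also: 0% = vehicle wells with enzyme and 100% = reference inhibitor wells.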 To be noted: purified bovine MsrA, absorbance read-out; at 15.5 µM; active compounds read high.
On to `CCC(=O)c1ccc(OC(=O)/C=C/c2cc(OC)c(OC)c(OC)c2)cc1`, for which the inhibition was 1.16%.
With `COc1ccccc1-c1n[nH]nc1C1=CC(=O)CC(C)(C)C1` the figure was 2.39%; with `O=c1[nH]c2ccc(S(=O)(=O)N3CCCC3)cc2[nH]1`, -0.78%; with `C=CC[C@]12C[C@@]3(O[C@H](c4ccc(C(F)(F)F)cc4)N=C3C[C@H](c3ccc(OC)cc3)[C@H]1C)N(C1CCN(Cc3ccccc3)CC1)C2=O`, 0.32%.
With `CC[C@H](NC(=O)[C@H](Cc1ccccc1)NC(=O)[C@H]1O[C@@H](n2cnc3c(=O)[nH]c(N)nc32)[C@H](O)[C@@H]1O)c1ccccc1` the figure was 0.98%; with `COc1ccc(S(=O)(=O)N(C)CC(=O)N2CCCC2)cc1Cl`, -0.26%.
For `COC(=O)[C@]12C[C@H](CC(=O)NCc3cccc(C(F)(F)F)c3)C(=O)N(Cc3ccc4c(c3)OCO4)C1=C[C@H](COCc1ccccc1)O[C@@H]2C`, the inhibition is 0.87%.
In the case of `Cc1ccc(/C=N/NC(=O)Cn2nc(C)c(Br)c2C)o1` it was 1.58%.
In the case of `COc1ccccc1-c1n[nH]c2c1[C@H](C)CC[C@H]2C(C)C` it was 12.6% (active).
With `CCn1ncc(Br)c1C(=O)Nc1cc(C)ccc1F` the figure was 0.75%; with `CCN1CCCC1CNC(=O)c1cc2cc(OC)c(OC)cc2[nH]1` (stereo unspecified), 2.2%; with `O=[N+]([O-])c1ccccc1Nc1ccc(O)cc1`, 2.41%.
On to `CCCCOCC1CN(CCCC)S(=O)(=O)c2c(Oc3ccc(F)cc3)cccc2O1` (stereo unspecified), for which the inhibition is 0.09%.
In the case of `Cc1noc(C)c1NC(=O)Nc1ccc2c(c1)C(=O)N([C@H](C)CO)C[C@H](C)[C@H](CN(C)Cc1ccncc1)OCCCC[C@@H](C)O2` it was -0.23%.
As for `CCn1cc(/C=C(\NC(=O)c2ccc(C)cc2)C(=O)NCCN2CCOCC2)c2ccccc21`, the inhibition is 4.67% (active).
On to `CN1CCNC(=O)C1CC(=O)NCCC1=CCCCC1` (stereo unspecified), for which the inhibition is 2.03%.
As for `Cc1cc(C)nc(N2C(=O)CC(Cc3ccccc3)C2=O)n1` (stereo unspecified), the inhibition was -1.66%.
With `COCCNC(=S)N(CCc1c(C)[nH]c2ccc(C)cc12)Cc1cccnc1` the figure was -1.51%.
With `Oc1ccc(/C=N/Nc2ccc(C(F)(F)F)cn2)cc1O` the figure was 7.63% (active).
In the case of `CCOc1cc(/C=C2\C(=N)N3N=C(C)SC3=NC2=O)ccc1OCCOc1ccccc1` it was -1.53%.
Consider `COC(=O)/C(C#N)=C/c1occc1C`, for which the inhibition was 5.68% (active).
With `COC(=O)C1=C(C)N(Cc2cccc(C(F)(F)F)c2)C(=NCc2ccccc2)NC1c1ccc(Cl)cc1` (stereo unspecified) the figure was -1.08%.
With `CC(C)OCCCNC(=O)CNC(=O)c1cccs1` the figure was 0.37%.
With `CN(C)C(=O)N1CCN(C(=O)[C@@H](Cc2ccccc2)NC(=O)[C@H]2O[C@@H](n3ccc(N)nc3=O)[C@H](O)[C@@H]2O)CC1`, the inhibition was 0.17%.
With `Cn1ccs/c1=N\S(=O)(=O)c1ccc(C(C)(C)C)cc1` the figure was -0.4%.
With `CC(=O)N1N=C(c2ccccc2)OC1c1cccnc1` (stereo unspecified) the figure was 0.4%.
On to `Cc1n[nH]c(=O)nc1N/N=C/c1cccs1`, for which the inhibition was 5.54% (active).
With `CCCOc1cccc(C(=O)NCCCNC(=O)c2cccnc2)c1` the figure was -0.09%; with `Cc1ccc(-c2noc(CC(c3ccccc3)c3ccccc3)n2)cc1`, 0.66%.
With `CCCCn1c(N)c(N(CCOC)C(=O)COc2c(C)cccc2C)c(=O)[nH]c1=O` the figure was 0.79%; with `CCc1ccc(C2=CC(=O)CC(C)(C)C2=O)cc1`, 0.09%.
In the case of `CC1(C)CC(=O)C=C(c2ccc3ncccc3c2)C1` it was 0.6%; in that of `O=C(CNC(=O)c1cccnc1)N/N=C/c1cc(Br)c(O)c(Br)c1`, 8.83% (active).
Take `O=C(COc1cc(Cl)c(Cl)cc1Cl)NCCc1ccccn1`: the inhibition was -0.1%.
With `CCc1nnc(NC(=O)[C@@H](NC(=O)c2cccc(C)c2)C(C)C)s1` the figure was 0.82%.
Regarding `N=C1c2ccccc2-c2ccccc21`, the inhibition is 0.22%.
In the case of `O=S1(=O)c2c(cccc2N2CCCC2)O[C@H](COCc2ccccc2)CN1C1CC1` it was 0.28%.
In the case of `COc1cc(C2C(C(=O)c3sc(C)nc3C)=C(O)C(=O)N2CCN(C)C)cc(OC)c1OC` (stereo unspecified) it was 18.4% (active); in that of `Cn1nc(C(=O)OCC(=O)N(Cc2ccccc2)C(C)(C)C)c2ccccc2c1=O`, -1.57%.
In the case of `C[C@@H]1ON(C)[C@H]2C[C@H]3c4cc(N5CCOCC5)ccc4CCN3C[C@@H]12` it was -1.23%; in that of `Cc1c(C(=O)NNC(=O)c2ccncc2)oc2ccccc12`, 0.46%.
Regarding `COc1cccc(/C(C)=N/Nc2ncc(Cl)cc2Cl)c1`, the inhibition is 5.21% (active).
With `Cc1ccc(C(=O)NC2CCCC(C)C2C)cc1S(=O)(=O)N1CCCCC1` (stereo unspecified) the figure was -0.29%; with `Cc1c(Cl)c([N+](=O)[O-])nn1Cc1ccc(C(=O)N/N=C\c2cc(Cl)ccc2O)o1`, 0.28%.
With `Nc1nc2c(ncn2[C@@H]2O[C@H](C(=O)N[C@@H](Cc3ccccc3)C(=O)NCc3ccccc3)[C@@H](O)[C@H]2O)c(=O)[nH]1` the figure was -0.25%; with `Cc1ccc(CSc2nsc(C)c2C#N)cc1`, 0.38%; with `COc1ccc(C2=NS(=O)(=O)N(C)C(C(=O)N3CCCCC3)=C2)cc1`, 5.54% (active).
As for `COc1cccc2[nH]c(C(=O)NCCc3ccccc3)cc12`, the inhibition is -0.25%.
With `CCOC(=O)C(C)n1cnc2c(nnn2-c2ccc(F)cc2)c1=O` (stereo unspecified) the figure was -0.86%; with `Nc1nnnn1/N=C/c1cccc(Br)c1`, 0.5%.
In the case of `CCOC(=O)C(=Cc1ccccc1)C(=O)c1ccccc1` it was 0.49%; in that of `COc1ccc(-n2nnnc2SCC(=O)c2ccc(OC)c(OC)c2)cc1`, 1.76%.
With `O=C(Cc1ccccn1)c1ccc(O)cc1O` the figure was 4.91% (active); with `Nc1ccn([C@@H]2O[C@H](C(=O)N[C@H]3CCCCNC3=O)[C@@H](O)[C@H]2O)c(=O)n1`, -0.17%.
Regarding `CCOc1ccccc1C(=O)N1CCC[C@@H]1C(=O)N1CCC[C@H]1C(=O)NCc1ccccc1`, the inhibition was 0%.
With `O=C1Nc2ccccc2C1=NN=Cc1ccco1` the figure was 0.16%; with `COc1ccc(OC)c(C2C3=C(N=c4s/c(=C\c5cccc(O)c5)c(=O)n42)c2ccccc2CC3)c1` (stereo unspecified), 5.07% (active); with `CCN(CC)Cc1c(C(=O)OC)nnn1-c1nonc1N`, 0.6%.
With `Nc1nc2c(ncn2[C@@H]2O[C@H](C(=O)N[C@H](Cc3ccccc3)C(=O)NCC3CCCCC3)[C@@H](O)[C@H]2O)c(=O)[nH]1` the figure was 0.66%; with `Cc1sc2c(c1C)c(=O)n(-c1ccccc1)c1nncn21`, 0.74%.
With `COc1ccccc1C(=O)N1O[C@]23C=C[C@]14C[C@@H](O)CC[C@]4(C)C2CC[C@]1(C)[C@@H]([C@H](C)/C=C/[C@H](C)C(C)C)CC[C@H]13` (stereo partly specified) the figure was -0.78%; with `Cc1ccc(C)c(N2C(=O)CS/C2=N\NC(=O)c2ccccc2Cl)c1`, 0.65%.
Regarding `CC(=O)N1N=C(c2ccncc2)OC1(Cc1ccccc1)Cc1ccccc1`, the inhibition is 11.8% (active).
Take `CC(=O)Nc1ccc(S(=O)(=O)N(C)c2ccc(OCC(=O)OCC(=O)N3CCCCC3)cc2)cc1`: the inhibition was -0.39%.
In the case of `CCOc1cc(-c2noc(CCC(=O)N3CCOCC3)n2)ccc1OC` it was -1.14%; in that of `Cc1cccc(-n2c(N)c(C(=O)N3CCN(C)CC3)sc2=S)c1`, 2.37%; in that of `CCOC(=O)c1ccc(NNC(C)=O)c([N+](=O)[O-])c1`, -0.39%.
With `COc1ccc(/C=N/n2nnnc2N)cc1OC` the figure was 4.82% (active); with `COc1ccc(-c2cc3ccc(OCc4nn[nH]n4)cc3oc2=O)cc1`, 6.87% (active); with `Cc1ccc(S(=O)(=O)N(C)c2ccc(OCC(=O)OCC(=O)N(CC#N)c3ccccc3)cc2)cc1`, 0.73%.
On to `Cc1ccc(S(=O)(=O)N(C)c2ccc(OCC(=O)OCc3ccc(C#N)cc3)cc2)cc1`, for which the inhibition was 7.12% (active).
With `O=S1(=O)c2ccc(Br)cc2-n2nncc2CN1Cc1cccc(Cl)c1` the figure was 0.62%; with `CCCCN1C(=O)C(CC(=O)NCc2cccs2)CC(C(=O)N2CCOCC2)=C1C` (stereo unspecified), 0.14%; with `O=S(=O)(c1cccs1)N1CCCc2nc(-c3ccc(Br)cc3)ccc21`, 0.56%.
In the case of `Cc1ccc(NC(=O)N2c3ccccc3SC2c2ccco2)c(C)c1` (stereo unspecified) it was -0.74%; in that of `Cc1ccccc1-n1c(C)cc(/C=N/NC(=O)c2ccc(CN3CCOCC3)cc2)c1C`, 1.71%; in that of `C#CCN([C@@H](C)C(=O)OCC)S(=O)(=O)c1ccc(Br)cc1F`, -0.88%.
For `CCNC(=S)NNC(=O)c1ccc2ncccc2c1`, the inhibition is 0.98%.
With `COC(=O)[C@]12C[C@H](CC(=O)NCc3ccccc3)C(=O)N(CCC3=CCCCC3)C1=C[C@H](C(C)(C)C)O[C@@H]2C` the figure was 0.95%; with `CC1(C)N=C(c2ccccn2)C(C)(C)N1O`, 0.21%; with `NC(=S)N/N=C/c1ccc([N+](=O)[O-])cc1`, 5.41% (active).
With `O=C(Nc1ccccc1N1CCOCC1)c1ccncc1` the figure was 1.2%.
With `Cc1sc(NC(=O)C2=COCCO2)c(C#N)c1C` the figure was 0.89%; with `CC(C)[C@@H](C)/C=C/[C@@H](C)[C@H]1CC[C@@H]2[C@]1(C)CCC1[C@]23C=C[C@]2(C[C@@H](O)CC[C@]12C)N(c1ccc([N+](=O)[O-])cn1)O3` (stereo partly specified), -1.75%; with `CC1(C)OC(=O)C2=C(CC(CCc3ccccc3)OC2c2ccc(Cl)cc2)O1` (stereo unspecified), 0.43%.
With `CCOC(=O)c1c(C)[nH]c(C)c1C(=O)CSc1nc(N)cc(N)n1`, the inhibition is 0.97%.
